Several values for one entry are separate records, joined by “and”; a condition that tells them apart may be missing. Identical values can stand only once. Out of some 5,500 compounds screened, about 2,000 (36%) were called active. Roughly 18% stayed inconclusive and do not appear here. No stated cut-off is given here; in the data, active means normalized growth mostly below about 0.91 (no sharp cut-off); inconclusive means no clear call, values can overlap the other calls; inactive means mostly above about 0.92. This is one part of the list.
Assay: chemical genetic growth profiling, strain panel (AID 1159580);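 further: tested at 20 µM; growth read once vehicle control cultures reached saturation at 30 °C; 1 = growth at the plate median or of vehicle wells; lower values mean less growth of the strain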
Conditions: S. cerevisiae deletion strains, growth OD

Measured: normalized growth

COc1cc2c(cc1OC)[C@@H]1C(=O)c3ccc(OC)c(CC=C(C)C)c3O[C@@H]1CO2
inactive: locus YAL013W, strain DEP1, hits give low values 1.03 | locus YAL021C, strain ccr4, hits give low values 1.06 | locus YAL026C, strain drs2, hits give low values 1.04 | locus YAL030W, strain snc1, hits give low values 1.02 | locus YBL061C, strain skt5, hits give low values 1.02 | locus YBR009C, strain hhf1, hits give low values 1.01 | locus YBR021W, strain FUR4, hits give low values 1.03 | locus YBR023C, strain chs3, hits give low values 1.02 | locus YBR171W, strain sec66, hits give low values 1.05 | locus YBR229C, strain ROT2, hits give low values 1.02 | locus YBR231C, strain swc5, hits give low values 1.05 | locus YBR279W, strain paf1, hits give low values 1.01 | locus YCL011C, strain gbp2, hits give low values 1.02 | locus YCL016C, strain dcc1, hits give low values 1.02 | locus YCL029C, strain bik1, hits give low values 1.02 | locus YCL061C, strain MRC1, hits give low values 0.987 | locus YCL069W, strain vba3, hits give low values 1.03 | locus YCR088W, strain abp1, hits give low values 1.02 | locus YDL005C, strain med2, hits give low values 1.02 | locus YDL035C, strain GPR1, hits give low values 1.06 | locus YDL040C, strain nat1, hits give low values 1.02 | locus YDL074C, strain BRE1, hits give low values 1.05 | locus YDL101C, strain DUN1, hits give low values 1.01 | locus YDL185W, strain tfp1, hits give low values 1.02 | locus YDL192W, strain arf1, hits give low values 1.04 | locus YDR001C, strain nth1, hits give low values 1.02 | locus YDR069C, strain doa4, hits give low values 1.03 | locus YDR101C, strain arx1, hits give low values 1.03 | locus YDR137W, strain rgp1, hits give low values 0.892 | locus YDR159W, strain sac3, hits give low values 1.02 | locus YDR162C, strain NBP2, hits give low values 1.01 | locus YDR195W, strain ref2 1.06 | locus YDR297W, strain sur2, hits give low values 1.02 | locus YDR318W, strain mcm21, hits give low values 1.01 | locus YDR334W, strain swr1, hits give low values 1.02 | locus YDR335W, strain msn5, hits give low values 1.03 | locus YDR388W, hits give low values 1.02 | locus YDR392W, strain spt3, hits give low values 0.813 | locus YDR502C, strain sam2, hits give low values 1.01 | locus YEL003W, strain gim4, hits give low values 1.03 | locus YEL037C, strain rad23, hits give low values 1.01 | locus YEL061C, strain CIN8 (second series), hits give low values 1.03 | locus YEL061C, strain CIN8, hits give low values 1.04 | locus YER015W, strain faa2, hits give low values 1.04 | locus YER016W, strain bim1, hits give low values 1.03 | locus YER110C, hits give low values 1 | locus YER111C, strain swi4, hits give low values 1.02 | locus YER155C, strain BEM2 (second series), hits give low values 1.03 | locus YER155C, strain BEM2, hits give low values 0.993 | locus YER167W, strain BCK2, hits give low values 1.01 | locus YFR010W, strain ubp6, hits give low values 1.03 | locus YGL078C, strain dbp3, hits give low values 1.01 | locus YGL086W, strain mad1, hits give low values 0.999 | locus YGL167C, strain pmr1, hits give low values 1.03 | locus YGL173C, strain kem1, hits give low values 1.04 | locus YGL227W, strain vid30, hits give low values 1.03 | locus YGL240W, strain doc1, hits give low values 1.03 | locus YGL248W, strain PDE1, hits give low values 1.02 | locus YGL253W, strain hxk2, hits give low values 1.04 | locus YGR078C, strain PAC10, hits give low values 1.05 | locus YGR135W, strain pre9, hits give low values 1.02 | locus YGR252W, strain gcn5, hits give low values 0.994 | locus YHR013C, strain ard1, hits give low values 1.14 | locus YHR027C, strain rpn1, hits give low values 1.03 | locus YHR030C, strain SLT2, hits give low values 1.02 and 1.03 | locus YHR079C, strain IRE1 (second series), hits give low values 0.997 | locus YHR079C, strain IRE1, hits give low values 1.02 | locus YHR094C, strain hxt1, hits give low values 1.01 | locus YHR129C, strain ARP1, hits give low values 1.04 | locus YHR142W, strain chs7, hits give low values 1.01 | locus YHR200W, strain rpn10, hits give low values 1.01 | locus YIL066C, strain RNR3, hits give low values 1.01 | locus YIL073C, strain SPO22, hits give low values 1.1 | locus YIL125W, strain kgd1, hits give low values 0.995 | locus YIR030C, strain dcg1, hits give low values 0.998 | locus YJL092W, strain hpr5, hits give low values 1.03 | locus YJL095W, strain BCK1 (second series), hits give low values 1.02 | locus YJL095W, strain BCK1, hits give low values 1.04 and 1.05 | locus YJL115W, strain asf1, hits give low values 1.03 | locus YJL129C, strain trk1, hits give low values 0.953 | locus YJL134W, strain LCB3, hits give low values 1.02 | locus YJL154C, strain vps35, hits give low values 1.03 | locus YJL164C, strain tpk1, hits give low values 1 | locus YJL166W, strain qcr8, hits give low values 1.03 | locus YJL168C, strain set2, hits give low values 1 | locus YJL187C, strain SWE1 (second series), hits give low values 1 | locus YJL187C, strain SWE1, hits give low values 1.04 | locus YJR066W, strain TOR1, hits give low values 0.982 | locus YKL009W, strain mrt4, hits give low values 1.04 | locus YKL068W, hits give low values 0.999 | locus YKL085W, strain MDH1 (second series), hits give low values 0.999 | locus YKL085W, strain MDH1, hits give low values 0.999 | locus YKL160W, strain elf1, hits give low values 1.02 | locus YKL190W, strain CNB1, hits give low values 1.04 | locus YKR001C, strain vps1, hits give low values 0.934 | locus YKR026C, strain gcn3, hits give low values 1 | locus YKR091W, strain srl3, hits give low values 1.02 | locus YLL001W, strain dnm1, hits give low values 1.03 | locus YLL026W, hits give low values 1.03 | locus YLL041C, strain sdh2, hits give low values 1.02 | locus YLR027C, strain aat2, hits give low values 1.02 | locus YLR039C, strain RIC1, hits give low values 0.846 | locus YLR058C, strain SHM2, hits give low values 1 | locus YLR102C, strain apc9, hits give low values 1.01 | locus YLR113W, strain HOG1, hits give low values 0.988 | locus YLR221C, strain rsa3, hits give low values 1.01 | locus YLR258W, strain gsy2, hits give low values 1.03 | locus YLR262C, strain YPT6 (second series), hits give low values 0.91 | locus YLR268W, strain sec22, hits give low values 1.05 | locus YLR320W, strain mms22, hits give low values 1.02 | locus YLR330W, strain CHS5, hits give low values 1.01 | locus YLR342W, strain FKS1, hits give low values 1.02 | locus YLR357W, strain rsc2, hits give low values 1.02 | locus YLR370C, strain arc18, hits give low values 1.02 | locus YLR371W, strain rom2, hits give low values 1.04 | locus YLR384C, strain iki3, hits give low values 1.02 | locus YLR418C, strain cdc73, hits give low values 1.01 | locus YML016C, strain PPZ1, hits give low values 1.01 | locus YML032C, strain rad52, hits give low values 1 | locus YML120C, strain ndi1, hits give low values 1.01 | locus YML124C, strain tub3, hits give low values 1.01 | locus YMR058W, strain fet3, hits give low values 1.03 | locus YMR078C, strain ctf18, hits give low values 1.01 | locus YMR125W, strain sto1, hits give low values 1.03 | locus YMR129W, hits give low values 1.02 | locus YMR205C, strain PFK2, hits give low values 0.993 | locus YMR223W, strain ubp8, hits give low values 1.02 | locus YMR231W, strain pep5, hits give low values 1.02 | locus YMR263W, strain SAP30, hits give low values 1.03 | locus YMR307W, strain GAS1, hits give low values 1.08 | locus YNL067W, strain RPL9B, hits give low values 1.04 | locus YNL071W, strain lat1, hits give low values 1.01 | locus YNL153C, strain GIM3, hits give low values 1.04 | locus YNL183C, strain NPR1, hits give low values 0.974 | locus YNL209W, strain ssb2, hits give low values 1.03 | locus YNL233W, strain BNI4, hits give low values 0.984 | locus YNL248C, strain rpa49, hits give low values 1.05 | locus YNL250W, strain rad50, hits give low values 0.961 | locus YNL271C, strain bni1, hits give low values 1.01 | locus YNL298W, strain CLA4, hits give low values 1.01 | locus YNL307C, strain MCK1, hits give low values 0.999 | locus YNL322C, strain KRE1 (second series), hits give low values 1.01 | locus YNL322C, strain KRE1, hits give low values 1.02 | locus YNR049C, strain mso1, hits give low values 1.04 | locus YNR052C, strain pop2, hits give low values 1.03 | locus YOL012C, strain htz1 1.26 | locus YOL147C, strain pex11, hits give low values 1 | locus YOR001W, strain rrp6, hits give low values 1.04 | locus YOR061W, strain CKA2, hits give low values 1.02 | locus YOR069W, strain VPS5, hits give low values 1.01 | locus YOR070C, strain gyp1, hits give low values 1.02 | locus YOR080W, strain dia2, hits give low values 1.04 | locus YOR083W, strain WHI5, hits give low values 1.02 | locus YOR106W, strain vam3, hits give low values 1.05 | locus YOR136W, strain idh2, hits give low values 1.03 | locus YOR144C, strain elg1, hits give low values 1.01 | locus YOR184W, strain ser1, hits give low values 1.05 | locus YOR231W, strain MKK1, hits give low values 1.04 | locus YOR265W, strain rbl2, hits give low values 1.02 | locus YOR270C, strain vph1, hits give low values 1.06 | locus YOR290C, strain snf2, hits give low values 1 | locus YOR316C, strain cot1, hits give low values 0.992 | locus YPL051W, strain arl3, hits give low values 1.01 | locus YPL078C, strain atp4, hits give low values 1.03 | locus YPL106C, strain sse1, hits give low values 1.1 | locus YPL240C, strain hsp82, hits give low values 1.02 | locus YPL256C, strain CLN2, hits give low values 1.03 | locus YPR119W, strain clb2, hits give low values 1.01 | locus YPR141C, strain kar3, hits give low values 1 | locus YPR163C, strain tif3, hits give low values 0.997 | locus YPR167C, strain met16, hits give low values 1.01 | strain wtn01, hits give low values 1.01

Source: PubChem BioAssay AID1159580 (chemical genetic matrix, 2015)
